Screens (PubChem)
Hits are enriched below; roughly 9.4% of the tested compounds scored in any of these assays.
Pf growth 48h: P. falciparum growth inhibition at 48 hours (one generation); P. falciparum luciferase growth in erythrocytes, 48 h; Potency, µM (titrated, usually from 28.7 µM), for inactives: top-dose activity change, negative = inhibition, hits mostly inhibitors; actives 5.9% (n = 310,000); AID 504832; further: on the % scale 0 is the no-effect control and ±100 the full control effect
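Parasite viability was followed by luminescence of a genomically integrated firefly luciferase. Cultures held 0.1% parasitemia at 2% hematocrit (final), incubated under 5% CO2 at 37 C.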
SARS PLP yeast: SARS-CoV PLP inhibition in yeast. S. cerevisiae expressing SARS-CoV PLpro, growth rescue. Potency, µM (titrated, usually from 32.9 µM), for the others: at the highest dose activity, positive = growth rescue, hits mostly activators. actives 0.19% (n = 330,000). AID 485353; calls by dose curve; further: 0% is about no effect; nearly all actives have a fitted effect of over 55% in size
AMA1 RON2 block: AMA1-RON2 (P. falciparum) interaction inhibition; AlphaScreen AMA1-biotinylated RON2 peptide binding; Potency, µM (titrated, usually from 58.2 µM), without a hit: at the highest dose activity change, negative = inhibition, hits mostly inhibitors; actives 0.2% (n = 360,000); AID 720542;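 further: 0% = vehicle wells and -100% = peptide control; nearly all actives have a fitted effect of over 45% in size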
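AMA1 (3D7) with his tag at 25 nM final met compounds first, then biotinylated RON2 peptide at 25 nM; detection used donor plus acceptor beads, 10 µg/mL apiece, read by AlphaScreen after 30 min at room temperature.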
Pf growth 96h: P. falciparum growth inhibition at 96 hour, primary screen for plastid delayed-death inhibitors. P. falciparum luciferase reporter growth, 96 h. Potency, µM (titrated, usually from 28.7 µM), inactives show at the highest dose activity change, negative = inhibition, actives largely listed as inhibitors. actives 6.9% (n = 320,000). AID 504834; further: on the % scale 0 is the no-effect control and ±100 the full control effect
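P. falciparum expressing integrated firefly luciferase, in erythrocytes at 2% hematocrit, 0.05% parasitemia, incubated with compounds 96 h at 37 C, 5% CO2. Growth inhibition read as loss of luminescence; two-generation exposure targets delayed-death apicoplast inhibitors.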
* marks the source's active call; other numbers are inactive results; ? = inconclusive; · = no result shown. Unless noted, the call rests on the fitted dose curve; in most records, active means well fitted curve in the direction sought with a large enough effect; inconclusive means small, poorly fitted or top-dose-only effect, or another doubt; inactive means no such curve, though single readings can be large; an effect the other way counts as inactive or inconclusive. Potency means the concentration at half of the fitted maximal effect.

SMILES	Pf growth 48h	SARS PLP yeast	AMA1 RON2 block	Pf growth 96h
CC(=O)NC(Cc1ccccc1)Cc1ccccc1	7%	1%	-1%	54%
CC(C)c1ccc2c(c1)C1(NN=C(c3ccccc3)S1)C(=O)N2 (stereo not drawn)	3.3µM*	-80%	?	?
CCOC(=O)C1=C(C)NC(SCC(N)=O)=C(C#N)C1c1ccncc1 (stereo not drawn)	-7%	0%	1%	-17%
O=C(c1ccc(S(=O)(=O)Nc2ccccc2)cc1)N1CCCC1	?	0%	-7%	16%
COc1ccc(C(=O)C2CCCN(Cc3cc(Cl)ccc3O)C2)c(OC)c1 (stereo not drawn)	?	5%	4%	16%
O=C(c1ccccc1)C1CCCN(Cc2nc(-c3cnccn3)no2)C1 (stereo not drawn)	-12%	-1%	9%	5.2µM*
O=C(CCc1nc2sc3c(c2c(=O)[nH]1)CCCC3)Nc1ccccc1Cl	-6%	2%	-28%	-1%
COc1ccc(OC)c2[nH]c(=O)c(CCNC(=O)CC(C)C)cc12	18%	-1%	9%	?
CSc1ccc(C(=O)C2CCCN(Cc3cccc4nccnc34)C2)cc1 (stereo not drawn)	10µM*	1%	-22%	?
CC(C)(C)OC(=O)N1CCC[C@H]1c1nnc(SCc2ccccc2Cl)o1	?	-13%	3%	?
Cc1ccn2c(-c3csc(NCc4ccco4)n3)c(C)nc2c1	12µM*	19%	-27%	-5%
Cc1ccc(CNC(=O)c2ccc(N3CCC4(CC3)CC(c3ccccc3)=NO4)c(NC(=O)c3ccco3)c2)cc1	?	8%	-6%	1µM*
COc1cc(C(=O)OCC(=O)N(CC(C)C)C2CCS(=O)(=O)C2)cc(OC)c1C (stereo not drawn)	?	-2%	3%	-17%
CCOc1cc(CN2CCCC(C(=O)c3cccc(C(F)(F)F)c3)C2)ccc1O (stereo not drawn)	5.2µM*	0%	-3%	8%
CCN1CCN(c2ccc(S(=O)(=O)N3CCOCC3)cc2NC(=O)c2ccc(C)c(C)c2)CC1	?	-4%	-11%	?
O=C(C[N+]12CCC(CC1)C(C(O)(c1ccccc1)c1ccccc1)C2)c1ccc(Br)cc1 (stereo not drawn)	?	0%	-2%	8.3µM*
O=C1C2CCCN2c2ccc(S(=O)(=O)N3CCOCC3)cc2N1Cc1cccc(C(F)(F)F)c1 (stereo not drawn)	1µM*	6%	·	0.52µM*
c1ccc(CNc2ncnc3ccccc23)cc1	?	1%	25%	-8%
N#CCCn1cc(C(=O)Nc2ccc([N+](=O)[O-])cc2)c(-c2ccccc2)n1	-15%	0%	-5%	-22%
OC(CCN1CCCCC1)(c1ccccc1)C1CCCCC1 (stereo not drawn)	·	1%	5%	·
Cc1ccc(NC(=O)Cn2cnc3sc(C(=O)NCCN(C)C)c(C)c3c2=O)cc1Cl	?	-5%	·	12µM*
CCC(=O)Nc1cccc(NC(=O)CSc2nnnn2Cc2ccccc2)c1	27%	17%	-8%	2.1µM*
CCc1ccc(S(=O)(=O)/N=C2\C=CC(=O)c3ccccc32)cc1	2.3µM*	-5%	·	?
COc1ccc2cc1Oc1ccc(cc1)CC1c3c(cc4c(c3Oc3cc5c(cc3OC)CCN(C)C5C2)OCO4)CCN1C (stereo not drawn)	5.4µM*	·	·	5.4µM*
Cc1c(C=C2C(=O)N(C)C(=O)N(C)C2=O)c(=O)n(-c2ccccc2)n1C	6%	15%	-8%	13%
SMILES	Pf growth 48h	SARS PLP yeast	AMA1 RON2 block	Pf growth 96h
CSc1cccc(NS(=O)(=O)c2ccc3c(c2)oc(=O)n3C)c1	·	14%	-14%	12µM*
CCCCSc1nnc2n(CCc3ccccc3)c(=O)c3c4c(sc3n12)COC(C)(C)C4	-6%	0%	39%	1.7µM*
O=C(NC1CC1)C1CCN(S(=O)(=O)c2cc([N+](=O)[O-])ccc2Cl)CC1	?	2%	?	?
Cc1ccc(C)c(OCC(O)CN2CCc3ccccc3C2)c1C (stereo not drawn)	9.3µM*	2%	-6%	12µM*
CCOc1ccccc1N1CCN(c2ncnc3scc(-c4ccc(OC)cc4)c23)CC1	5.9µM*	5%	-3%	?
COc1ccccc1C(=O)Nc1ccc2[nH]ncc2c1	5%	17%	-8%	7.4µM*
O=C(c1c(F)cccc1F)N(Cc1cccs1)C1CCCC1	-12%	-1%	13%	31%
O=C(CN1CCN(c2ccccc2O)CC1)Nc1ccc(S(=O)(=O)N2CCCCCC2)cc1	?	1%	-17%	10µM*
CCN(CC)c1c([N+](=O)[O-])c(=O)sc2ccccc12	-50%	2%	-1%	15%
Cc1oc(C)c2c(=O)ccc3c(c12)OC(N)=C(C#N)C3c1ccccc1 (stereo not drawn)	?	-1%	-16%	75%
CCC(=O)c1cc2c(cc1NC(=O)C(C)C)OCCO2	-2%	6%	8%	2.3µM*
CS(=O)(=O)c1nc(S(=O)(=O)c2ccc(Cl)cc2)c(NCCCn2ccnc2)s1	-14%	1%	3%	5.9µM*
CN(C)c1cccc(C(=O)N(C)C2CCCN(Cc3ccccc3F)C2)c1 (stereo not drawn)	?	-1%	-2%	4.1µM*
O=C(CSc1nnc(Cc2ccccc2)n1-c1ccc(F)cc1)N1CCOCC1	5%	4%	3%	·
COc1ccc(NC(=O)c2ccc3c(c2)NC(=O)CS3)cc1	85%	2%	0%	40%
Cc1sc2nc3c(SC(C)C(=O)O)cc(C(=O)c4ccccc4O)cn3c(=O)c2c1C (stereo not drawn)	-15%	-5%	-7%	?
Cc1ccccc1OCC(O)CN1CCN(CC(O)COc2ccccc2C)CC1 (stereo not drawn)	?	0%	-6%	1.5µM*
Cc1cc(C)c(S(=O)(=O)/N=C2\C=C(Nc3ccc(C(=O)O)cc3)C(=O)c3ccccc32)c(C)c1	9.3µM*	-12%	?	18%
CCOC(=O)Cn1c(=O)oc2cc(S(=O)(=O)N3CCc4ccccc43)ccc21	·	3%	3%	13µM*
O=C(Nc1ccon1)c1cc(-c2ccccc2)nc2ccccc12	7.4µM*	3%	-3%	·
C=CCn1cnc2c(c1=O)c1nc3ccccc3nc1n2/N=C/c1cc(OC)c(OC)c(OC)c1	3.7µM*	-5%	-8%	5.9µM*
CCOC(=O)c1sc(NC(=O)C(OC(C)=O)c2ccccc2)nc1C (stereo not drawn)	-24%	-15%	13%	10µM*
Cc1cccc(N=C2NN=C(c3c(C)[nH]c4ccccc34)CS2)c1	2.6µM*	9%	13%	1.5µM*
CC1Sc2ccc(S(=O)(=O)CCC(=O)Nc3ccccc3Cl)cc2NC1=O (stereo not drawn)	-1%	-2%	-3%	7%
OC(C#CCN1CCCCCC1)(c1ccccc1)c1cccnc1 (stereo not drawn)	?	0%	5%	12µM*
CC(Oc1ccc2c(c1)c1ccnc3c4ccccc4c(=O)n2c13)C(=O)NCCN1CCOCC1 (stereo not drawn)	4.7µM*	-10%	3%	4.1µM*
COCCCNC(=O)c1sc2ncn(CC(=O)Nc3ccc(C)c(Cl)c3)c(=O)c2c1C	3%	0%	10%	3%
O=C(CCC(=O)Nc1ccccc1)NNC(=O)c1ccccc1Cl	5%	0%	25%	9%
